According to PubChem BioAssay (NCI):
About 83,000 compounds went through this panel and 20% of them were active in at least one assay; those are over-represented in the sample as a whole.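 Growth was measured after 48 h exposure to one concentration of compound in 96-well plates. Values under 10 count as active.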 Values without a mark were called inactive. Activity calls are given as the source filed them.

tested on: SNB-19 CNS; experiment: NCI-60 one-dose screen, 48 h (100 = growth as untreated, 0 = no growth, -100 = all killed); conditions: 10 µM
Protocol: Growth inhibition of the SNB-19 human tumor cell line is measured as a screen for anti-cancer activity. Cells are grown in 96 well plates and exposed to the test compound for 48 hours. Compounds are tested at a single concentration, which is 10^-5 M for most compounds. The reported endpoint is percent growth (GI% or GIPRCNT), where numbers from 0 - 100% represent growth inhibition, and numbers from -100% - 0 represent cell death. For example, a value of 40 represents 60% growth inhibition. A value of 0 means no net growth occurred over the course of the experiment. A value of -40 indicates 40% of cells at the beginning of the experiment died by the end of the experiment. A value of -100 means all cells are dead at the end of the experiment.
NCI-60 Human Tumor Cell Lines Screen was performed using the standard one-dose NCI protocol, which is described in more detail at https://dtp.cancer.gov/discovery_development/nci-60/default.htm.
Compounds with GIPRCNT values below 10 were considered active. Activity score was based on GIPRCNT using the following formula: […]
Score is 0 for GIPRCNT values of 100 or above, 50 for GIPRCNT values of 0, and 100 for GIPRCNT values of -100.

SMILES	growth
O=C(c1ccccc1)c1ccc2nc(-c3ccccc3Br)[nH]c2c1	4.77% (active)
Cn1cc(-c2nnc(N)nc2-c2c[nH]c3ccccc23)c2cc(Br)cnc21	66.6%
COc1ccc(OC)c(-n2cc(C#N)c(N)c2C(=O)c2ccc(Cl)cc2Cl)c1	45.5%
COc1ccc(-n2c(SCC(=O)NNS(=O)(=O)c3ccccc3)nc3ccc(Cl)cc3c2=O)cc1	98.6%
Nc1nnc(-c2c[nH]c3ncc(Br)cc23)c(-c2c[nH]c3ccc(Br)cc23)n1	46.7%
O=C(CC(=O)Nc1ccc(Oc2ncnc3scc(Nc4n[nH]c(=S)s4)c23)cc1)Nc1ccc(Br)cc1	99.9%
Cn1cc(-c2cc3nc(-c4c[nH]c5ccccc45)cc(N)n3n2)c2cc(Cl)ccc21	-78.2% (active)
O=C1NC2C=CC=CC2/C1=C1/SC(=S)N(C2CC(=O)N(c3ccc(Br)cc3)C2=O)C1=O (stereo not given)	93.9%
Fc1ccc(/C=C/c2nc3ccccc3n3c(-c4ccc(Cl)cc4)nnc23)cc1	86.2%
COc1ccc(C2OC[C@@]3(C)C4CC[C@]5(C)C(CC=C6C7CC(C)(C)CC[C@]7(C(=O)O)CC[C@]65C)[C@@]4(C)C[C@@H](O)[C@@H]3O2)cc1 (stereo not given in full)	90.9%
C#CCOc1cc(N(CC)CC)ccc1C(C(=O)NC(C)(C)C)N(C(=O)C1CCc2cc(F)ccc2O1)c1ccc(F)cc1F (stereo not given)	39.8%
CCOc1ccc(/C=N/NC(=O)Cn2nc(Cc3ccc(OC)cc3)c3onc(C)c3c2=O)cc1	29%
COc1cc2oc(-c3cccc(C(=O)Nc4ccc(Cl)cc4)c3)cc(=O)c2c(OCCN)c1OC	-78.7% (active)
COc1ccccc1-n1cc(C#N)c(N)c1C(=O)c1ccc(Cl)cc1Cl	30.1%
COc1ccc(NCc2cn(-c3ccc(C(=O)O)cc3)nc2-c2ccc(F)cc2)cc1C(F)(F)F	39.3%
CCOC(=O)C1=C(N)N(c2ccc(C)cc2)C2=C(C(=O)CC(C)(C)C2)C1c1ccccc1Br (stereo not given)	86.7%
Cn1cc(-c2nc(N)nnc2-c2c[nH]c3ccccc23)c2cc(Br)cnc21	44.9%
COc1cc(Nc2nc(O)c(/C=C3\C=Nc4ccccc43)s2)cc(OC)c1OC	-39.4% (active)
COc1ccc(Cn2cc(C#N)c(N)c2C(C)=O)c(OC)c1	105%
COc1cccc(C(=O)CSc2nc(-c3ccc(OCc4ccccc4)c(OC)c3)c(C#N)c(=O)[nH]2)c1	70.7%

SMILES	growth
O=C(c1ccc(F)cc1)C(c1c[nH]c2ccccc12)c1c[nH]c2ccccc12	92.6%
COC(=O)CNC(=O)COc1c(OC)c(OC)cc2oc(-c3cccc(C(=O)Nc4ccc(Cl)cc4)c3)cc(=O)c12	25.9%
O=C(Nc1ccc(OCc2ccc(Cl)cc2)cc1)Nc1ccc(Cl)c(C(F)(F)F)c1	11%
CCOC(=O)c1ccc(NC(=O)CSC(CC(=O)c2sc(Nc3ccccn3)nc2C)c2ccccc2F)cc1 (stereo not given)	21.1%
Cc1ccc2sc3c(c2c1)Oc1nc[nH]c(=O)c1C3c1cccc(F)c1 (stereo not given)	92.6%
COc1ccc(C(=O)COc2ccc(NC(=O)Nc3ccccc3)cc2)cc1	93.3%
O=C(Nc1ccc(OCC(=O)c2ccc(Cl)cc2)cc1)Nc1ccc(Cl)c(C(F)(F)F)c1	21.3%
COc1cc(C2CC(c3ccccc3)=Nc3c(N)nc(N)nc3N2)ccc1Oc1nc(NCCO)nc(N2CCOCC2)n1 (stereo not given)	89.8%
CC1[C@H]2[C@H](C[C@H]3[C@@H]4CC=C5c6sc(Nc7cccc(Cl)n7)nc6CC[C@]5(C)[C@H]4CC[C@@]32C)O[C@]12CC[C@@H](C)CO2 (stereo not given in full)	96.6%
O=C1S/C(=C\c2ccc([N+](=O)[O-])cc2)C(=O)N1CCN1CCCCC1	98.6%
COc1cc2oc(-c3cccc(C(=O)Nc4ccc(Cl)cc4)c3)cc(=O)c2c(OCCNC(=O)[C@@H](N)CO)c1OC	25%
O=C(CSc1nc2ccccc2c(=O)n1-c1ccc(Cl)cc1)Nc1ccc(-c2nc3ccc([N+](=O)[O-])cc3[nH]2)cc1	48.7%
O=C(Nc1ccc(OCc2ccc(F)cc2)cc1)Nc1ccc(Cl)c(C(F)(F)F)c1	18.3%
C#C[C@]1(O)CC[C@H]2[C@@H]3CC=C4c5sc(Nc6ccc(N(C)C)cc6)nc5CC[C@]4(C)[C@H]3CC[C@@]21C	18.1%
Cn1cc(-c2nnc(N)nc2-c2c[nH]c3ccc(F)cc23)c2cc(Br)cnc21	58.3%
COc1cccc(O)c1/C=C1\SCc2cc3c(OC)cccc3[o+]c21	101%
CC1(C)CC(=O)C2=C(C1)N(Cc1ccc(C(=O)O)cc1)C1=C(C(=O)CC(C)(C)C1)C2c1ccc(Cl)cc1	112%
COc1ccc2[nH]cc(-c3nc(N)nnc3-c3cn(C)c4ncc(Br)cc34)c2c1	30%
COc1ccc(Cc2nn(CC(=O)N/N=C/c3ccc([N+](=O)[O-])cc3)c(=O)c3c(C)noc23)cc1	59.6%
O=C(Nc1ccc(Oc2ncnc3scc(Nc4n[nH]c(=S)s4)c23)cc1)C1(C(=O)Nc2cccc(C(F)(F)F)c2)CC1	99.6%
